hgDAF12 agonist: H. glycines DAF-12 receptor agonists, primary screen, cell-based, luminescence, HEK293, GAL4 fusion, UAS-luciferase; Nuclear hormone receptor DAF-12 (Heterodera glycines), GAL4 fusion; HEK293 GAL4-hgDAF12 UAS-luciferase reporter, agonist luminescence; normalized to butyrate control; activation, % at 6.8 µM; hit rate 1.8% among 370,000; AID 687014, 2013;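 active = activation above a cutoff set at the mean of all screened compounds plus 3 SD, cut at about 10% in these data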
DAX1 inh-1: DAX1 (NR0B1) inhibitors on StAR promoter, primary screen, cell-based, luminescence, SF-1 (NR5A1), full-length DAX-1; hit rate 1.1% among 370,000; inhibition, % at 6.8 µM; HEK293T StAR-luciferase reporter, SF-1/DAX-1 repression relief;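 active = inhibition above the mean over all tested compounds plus 3 SD, cut at about 3.6% in these data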;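 also: higher inhibition means more luminescence from relief of DAX-1 repression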
DAX1 inh-2: DAX1 (NR0B1) inhibitors, primary screen, cell-based, HEK293, Gal4-DAX1, luciferase luminescence. Nuclear receptor subfamily 0 group B member 1 (Homo sapiens), P51843. inhibition, % at 6.75 µM. HEK293 Gal4-DAX1 luciferase reporter. hit rate 0.99% among 340,000. AID 504766, 2011;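 active = inhibition above the mean over all tested compounds plus 3 SD, cut at about 4.2% in these data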;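 also: inhibition shows as a rise in luminescence from relieved DAX1 repression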
Target sequence (P51843 207-470 limits assumed): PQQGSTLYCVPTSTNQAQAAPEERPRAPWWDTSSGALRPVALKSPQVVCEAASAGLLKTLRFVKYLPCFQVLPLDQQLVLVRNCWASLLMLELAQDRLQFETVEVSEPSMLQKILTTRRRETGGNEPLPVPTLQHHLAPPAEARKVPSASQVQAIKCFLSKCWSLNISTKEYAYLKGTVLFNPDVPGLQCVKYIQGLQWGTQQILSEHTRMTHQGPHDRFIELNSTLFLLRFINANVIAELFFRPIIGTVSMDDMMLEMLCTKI
ssDAF-12 act: S. stercoralis DAF-12 nuclear receptor activators, primary screen, cell-based, luminescence, HEK293, GRIP1 co-expression, lit1-tk-luc | Nuclear hormone receptor DAF-12 (Strongyloides stercoralis) | HEK293 ssDAF-12/GRIP1 lit1-tk-luc reporter; % of 3 µM dafachronic acid response | activation, % at 6.8 µM | hit rate 1% among 370,000;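 active = activation above the mean over all tested compounds plus 3 SD, cut at about 0.9% in these data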
hcDAF-12 act: H. contortus DAF-12 nuclear receptor activators, primary screen, cell-based, luminescence, HEK293, lit1-tk-luc reporter | HEK293 hcDAF-12 lit1-tk-luc reporter; 0% DMSO, 100% Δ7-dafachronic acid | activation, % at 6.8 µM | hit rate 1.4% among 370,000;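 active = activation above the mean of all tested compounds plus 3 SD, cut at about 5.5% in these data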
A number is an active result. Hits are enriched below; roughly 4.1% of the tested compounds scored in any of these assays.

`O=C1C2CC=CCC2C(=O)N1SC(Cl)(Cl)Cl` (stereo not given) gave hgDAF12 agonist inactive, DAX1 inh-1 inactive, ssDAF-12 act inactive and hcDAF-12 act inactive.
`CC(C)(C)NC(=O)CN1C(=O)[C@@H](Cc2c[nH]c3ccccc23)N=C(c2ccccc2)c2ccccc21` gave hgDAF12 agonist inactive, DAX1 inh-1 inactive, ssDAF-12 act inactive and hcDAF-12 act inactive.
`CCN(CC)C(=O)c1ccc(NC(=O)CCCSc2ccccc2)cc1` gave hgDAF12 agonist inactive, DAX1 inh-1 inactive, DAX1 inh-2 inactive, ssDAF-12 act inactive and hcDAF-12 act inactive.
COc1cc(/C=C/[N+](=O)[O-])ccc1OC(=O)c1cccnc1 was read as hgDAF12 agonist inactive, DAX1 inh-1 inactive, DAX1 inh-2 inactive, ssDAF-12 act 1.3 and hcDAF-12 act inactive.
For Cc1cc(=O)n(-c2ccccc2)n1-c1ccccc1 the results were hgDAF12 agonist inactive, DAX1 inh-1 inactive, DAX1 inh-2 4.8, ssDAF-12 act inactive and hcDAF-12 act inactive.
`Cc1c(NP(=O)(C(C)(C)C)C(C)(C)C)c(=O)n(-c2ccccc2)n1C` gave hgDAF12 agonist inactive, DAX1 inh-1 inactive, DAX1 inh-2 inactive, ssDAF-12 act inactive and hcDAF-12 act inactive.
For CCN1C(=O)/C(=C/c2ccc3c(c2)CCN3CCCCl)C(=O)NC1=S the results were hgDAF12 agonist inactive, DAX1 inh-1 inactive, DAX1 inh-2 inactive, ssDAF-12 act 1.7 and hcDAF-12 act inactive.
Screening O=C1NC(=O)C(=Cc2cc(Cl)ccc2OCc2ccc(C(=O)O)cc2)C(=O)N1 returned hgDAF12 agonist inactive, DAX1 inh-1 inactive, DAX1 inh-2 5.5, ssDAF-12 act inactive and hcDAF-12 act inactive.
COC(=O)C(O)(c1ccc(NC(=O)Oc2ccccc2)cc1)C(F)(F)F (stereo not given) was read as hgDAF12 agonist inactive, DAX1 inh-1 inactive, DAX1 inh-2 5.5, ssDAF-12 act inactive and hcDAF-12 act inactive.
`Cc1ccc(C(=O)C2CN(C)CC2C(=O)c2ccc(C)cc2)cc1` (stereo not given) gave hgDAF12 agonist 11, DAX1 inh-1 inactive, DAX1 inh-2 inactive, ssDAF-12 act inactive and hcDAF-12 act inactive.
COc1cc(CCN)c(OC)cc1C was read as hgDAF12 agonist inactive, DAX1 inh-1 inactive, ssDAF-12 act inactive and hcDAF-12 act inactive.
`Nc1nonc1OCCCCOc1nonc1N` gave hgDAF12 agonist inactive, DAX1 inh-1 inactive, DAX1 inh-2 inactive, ssDAF-12 act 3.3 and hcDAF-12 act inactive.
For C=CCN1CC[C@]23c4c5ccc(O)c4OC2C(=O)CC[C@@]3(O)[C@H]1C5 (stereo not given in full) the results were hgDAF12 agonist inactive, DAX1 inh-1 inactive, ssDAF-12 act inactive and hcDAF-12 act inactive.
For CCc1ccc(-c2nn(Cc3ccccc3)cc2C=O)cc1 the results were hgDAF12 agonist 13, DAX1 inh-1 inactive, DAX1 inh-2 inactive, ssDAF-12 act inactive and hcDAF-12 act inactive.
Screening O=C1NC(=O)N(Cc2ccccc2)C(=O)/C1=C\C=C\c1ccco1 returned hgDAF12 agonist inactive, DAX1 inh-1 inactive, DAX1 inh-2 inactive, ssDAF-12 act inactive and hcDAF-12 act inactive.
CN1C(=O)C(Cc2ccccc2)C(=O)N(C)C1=O was read as hgDAF12 agonist inactive, DAX1 inh-1 inactive, DAX1 inh-2 inactive, ssDAF-12 act inactive and hcDAF-12 act inactive.
Screening O=c1cc(CN2CCNCC2)nc2sccn12 returned hgDAF12 agonist inactive, DAX1 inh-1 inactive, DAX1 inh-2 4.9, ssDAF-12 act inactive and hcDAF-12 act inactive.
For O=C1CN(C(=O)COC(=O)Cc2ccccc2)c2ccccc2N1 the results were hgDAF12 agonist inactive, DAX1 inh-1 inactive, DAX1 inh-2 4.4, ssDAF-12 act inactive and hcDAF-12 act inactive.
`Cc1ccccc1CCNCc1cc2cccc(C)c2[nH]c1=O` gave hgDAF12 agonist inactive, DAX1 inh-1 inactive, DAX1 inh-2 5.6, ssDAF-12 act 1.0 and hcDAF-12 act inactive.
O=C(c1cc2cc(F)ccc2[nH]1)N1CCC2(CC1)OCCO2 was read as hgDAF12 agonist inactive, DAX1 inh-1 inactive, DAX1 inh-2 inactive, ssDAF-12 act 1.8 and hcDAF-12 act inactive.

Screens deposited in PubChem by The Scripps Research Institute Molecular Screening Center.
